In PubChem BioAssay (EPA / NIEHS):
Inconclusive results are not listed. Active and inactive are the calls of the source. How the source made its calls: active means hit-call score of the fitted dose curve at least 0.9, where 1 is the maximum; inconclusive means response in the unintended direction; inactive means score below 0.9.

Each compound was assayed against human Vitamin D Receptor (VDR), VDR (gene 7421) (UniProt P11473) (assay: ATG_VDR_TRANS: Attagene TRANS-FACTORIAL HepG2 Assay for human Vitamin D Receptor (VDR) (AID 2283022)).
Sequence of human Vitamin D Receptor (VDR), VDR (gene 7421) (P11473 whole entry, looked up, the tested form may be a part): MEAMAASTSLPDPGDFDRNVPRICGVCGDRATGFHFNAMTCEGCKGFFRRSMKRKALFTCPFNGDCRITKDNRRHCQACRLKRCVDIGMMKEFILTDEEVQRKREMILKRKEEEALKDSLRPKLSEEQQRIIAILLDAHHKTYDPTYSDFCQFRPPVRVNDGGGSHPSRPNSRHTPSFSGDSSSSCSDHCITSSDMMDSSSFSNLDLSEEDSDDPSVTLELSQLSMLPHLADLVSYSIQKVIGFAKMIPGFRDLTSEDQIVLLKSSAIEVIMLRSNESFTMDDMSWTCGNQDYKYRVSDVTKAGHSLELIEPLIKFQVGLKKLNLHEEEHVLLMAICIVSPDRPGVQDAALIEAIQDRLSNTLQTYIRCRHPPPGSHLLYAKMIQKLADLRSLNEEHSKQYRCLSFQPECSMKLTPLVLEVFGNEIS
Summary of the method: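 Transactivation by an exogenous VDR-Gal4 chimera in transiently transfected HepG2 cells was measured as reporter transcript level 24 hours after chemical treatment. RT-PCR products were analysed by capillary electrophoresis and fitted in the positive direction relative to DMSO.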

Compound	outcome
CC(=[OH+])/C=C(/C)[O-].CC(=[OH+])/C=C(/C)[O-].CC(=[OH+])/C=C(/C)[O-].[Al]	inactive
CCC(C)c1cccc(C(C)CC)c1O (centres undefined)	inactive
O=C1C(Cl)=C(Cl)C(=O)c2ccccc21	inactive
CC1(C)CCC(Cc2ccc(Cl)cc2)C1(O)Cn1cncn1 (centres undefined)	inactive
COP(=O)(OC)OC	inactive
Cc1ccc(N)cc1Cl	inactive
CN(CCCC(=O)c1cccnc1)N=O	inactive
CCCCCCCCSC(=O)Oc1cc(Cl)nnc1-c1ccccc1	inactive
CCC(=O)c1ccccc1	inactive
CC(=O)C=C(C)C	inactive
COc1ccccc1OC	inactive
CC(C)c1cccc(C(C)C)c1O	inactive
CCC1(c2ccc(N)cc2)CCC(=O)NC1=O (centres undefined)	inactive
N#CN=C(N)N	inactive
CC1CN1P(=O)(N1CC1C)N1CC1C (centres undefined)	inactive
CCc1ccccc1C	inactive
O=C(O)Cc1ccccc1	inactive
COS(=O)(=O)c1ccc(C)cc1	inactive
c1ccc(N=NNc2ccccc2)cc1	inactive
O=C(Cc1ccccc1)c1ccccc1	inactive

Compound	outcome
N#CCc1ccc(Cl)cc1	inactive
COc1ccc(C=O)cc1	inactive
COc1cccc(C=O)c1	inactive
Nc1cccc(Cl)c1	inactive
C=CC#N	inactive
O=C(CCl)CCl	inactive
CC(C)C1CCC(Cc2ccc(Cl)cc2)C1(O)Cn1cncn1 (centres undefined)	inactive
CCCCOCCOC(C)=O	inactive
O=P(O)(O)CN(CP(=O)(O)O)CP(=O)(O)O	inactive
C[C@@H](Oc1ccc(Cl)cc1Cl)C(=O)O	inactive
CC(=O)c1cc(C(C)(C)C)cc2c1CCC2(C)C	inactive
COc1cc2c(cc1OC)[C@@]13CCN4CC5=CCO[C@H]6CC(=O)N2[C@H]1[C@H]6[C@H]5C[C@H]43	inactive
C[C@H]1O[C@@H](O[C@H]2[C@@H](O)C[C@H](O[C@H]3[C@@H](O)C[C@H](O[C@H]4CC[C@@]5(C)[C@H](CC[C@@H]6[C@@H]5CC[C@]5(C)[C@@H](C7=CC(=O)OC7)CC[C@]65O)C4)O[C@@H]3C)O[C@@H]2C)C[C@H](O)[C@@H]1O	inactive
ClCc1ccccn1	inactive
CCC[CH2][Sn]([CH2]CCC)([CH2]CCC)[O]C(=O)c1ccccc1	inactive
CCOP(=O)(CN(CCO)CCO)OCC	inactive
c1cc[c]([Hg][c]2ccccc2)cc1	inactive
OCC(O)CCl (centres undefined)	inactive
Nc1ccc(N=Nc2ccc(-c3ccc(N=Nc4c(S(=O)(=O)O)cc5cc(S(=O)(=O)O)c(N=Nc6ccccc6)c(O)c5c4N)cc3)cc2)c(N)c1	inactive
